The source of these data is PubChem BioAssay (NCI).

Test [1] is described as follows: NCI Yeast Anticancer Drug Screen. Data for the rad50 strain (AID 155).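 Also: 0% = growth of vehicle-only cultures of the same strain.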 The following applies: S. cerevisiae rad50 strain growth inhibition, active compounds read high. An outline of the steps: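 Compounds were tested on a yeast strain with an engineered DNA damage repair alteration; the reported value is growth inhibition normalised to vehicle treatment.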
Test [2] is described as follows: NCI Yeast Anticancer Drug Screen. Data for the mec2-1 strain (AID 157). The following applies: S. cerevisiae mec2-1 strain, active compounds read high. An outline of the steps: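 Each compound was tested on mec2-1 yeast, a strain altered in DNA damage repair or cell cycle control. Growth inhibition is reported relative to vehicle.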
Test [3] in a line: NCI Yeast Anticancer Drug Screen. Data for the sgs1 mgt1 strain (AID 161).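 Also: 0% = growth of cultures given vehicle only.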 The following applies: S. cerevisiae sgs1 mgt1 strain, active compounds read high. An outline of the steps: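 Read-out: growth inhibition vs vehicle controls. Cells: mutant yeast strain deficient in DNA damage repair.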
Test [4] in a line: NCI Yeast Anticancer Drug Screen. Data for the cln2 rad14 strain (AID 165).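 Also: 0% = growth equal to vehicle treated cultures.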 The following applies: S. cerevisiae cln2 rad14 strain, active compounds read high. An outline of the steps: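 Test compounds were added to cln2 rad14 yeast cultures; inhibition of growth was then determined by comparison with vehicle treatment.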
The nature of test [5]: NCI Yeast Anticancer Drug Screen. Data for the bub3 strain (AID 167). The following applies: S. cerevisiae bub3 mutant strain, active compounds read high. The procedure, abridged: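 Growth of a checkpoint-deficient yeast mutant is measured after compound exposure. Values represent inhibition relative to vehicle.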
Test [6] in a line: NCI Yeast Anticancer Drug Screen. Data for the mlh1 rad18 strain (AID 175). The following applies: S. cerevisiae mlh1 rad18 strain growth inhibition, active compounds read high. The procedure, abridged:
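Inhibition values reflect reduced growth of mutant yeast versus vehicle-treated controls following compound exposure; the mutations affect DNA damage repair.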

[7] abbreviates: at 5.0 µM (retest, dose inferred, filed as 0.5).
Setting [8] is: at 50.0 µM (retest, dose inferred, filed as 5.0).

This is part of a sample that, as a whole, favours compounds with a hit. Of some 79,000 tested, about 15% had one in any assay. Values without a mark were called inactive. The source made the active and inactive calls. Rule as the data show it: active = growth inhibition above about 70%; inactive = the rest.

Turning to `O=C(Nc1cccnc1)c1ccc(CSc2ccc(Cl)cc2)o1`, the growth inhibition was 56% in test [1] (setting [7]); 97% (active) in test [1] (setting [8]); 90.6% (active) in test [1] (at 50.0 µM); 41% in test [2] (setting [7]); 98% (active) in test [2] (setting [8]); 92.3% (active) in test [2] (at 50.0 µM). Further, the growth inhibition in test [3] (setting [7]) is 48%; in test [3] (setting [8]), 97% (active); in test [3] (at 50.0 µM) it was 93.8% (active); in test [4] (setting [7]), 40%; in test [4] (setting [8]) it was 94% (active); in test [4] (at 50.0 µM), 90.8% (active). Moreover, the growth inhibition in test [5] (setting [7]) is 50%; in test [5] (setting [8]) it was 63%; in test [5] (at 50.0 µM), 92.2% (active); in test [6] (setting [7]), 57%; in test [6] (setting [8]), 94% (active); in test [6] (at 50.0 µM), 92.2% (active).
On to `NC(=O)C1CCCN1C(=O)C1CCCN(Cc2cc(CN3CCCC(C(=O)N4CCCC4C(N)=O)C3)cc(CN3CCCC(C(=O)N4CCCC4C(N)=O)C3)c2)C1` (stereo unspecified), for which the growth inhibition in test [1] (setting [7]) was 2%; in test [1] (setting [8]), 9%; in test [1] (at 50.0 µM), 78.1% (active); in test [2] (setting [7]), -5%; in test [2] (setting [8]), -21%; in test [2] (at 50.0 µM), 40.7%. Further, the growth inhibition in test [3] (setting [7]) was -1%; in test [3] (setting [8]) it was -8%; in test [3] (at 50.0 µM), 59.5%; in test [4] (setting [7]) it was -2%; in test [4] (setting [8]), 3%; in test [4] (at 50.0 µM) it was 16.9%. The growth inhibition in test [5] (setting [7]) is -23%; in test [5] (setting [8]) it was 2%; in test [5] (at 50.0 µM), 48.8%; in test [6] (setting [7]), -7%; in test [6] (setting [8]), -1%; in test [6] (at 50.0 µM), 28.6%.
Take `CCS(=O)(=O)C(C(O)C(O)C(O)C(O)CO)S(=O)(=O)CC` (stereo unspecified): the growth inhibition is -3% in test [1] (setting [7]); -6% in test [1] (setting [8]); 16.2% in test [1] (at 50.0 µM); -2% in test [2] (setting [7]); -6% in test [2] (setting [8]); 8.95% in test [2] (at 50.0 µM). Further, the growth inhibition in test [3] (setting [7]) was -2%; in test [3] (setting [8]), -2%; in test [3] (at 50.0 µM), 7.25%; in test [4] (setting [7]) it was 0%; in test [4] (setting [8]), -10%; in test [4] (at 50.0 µM), 43.5%. For the same compound, the growth inhibition in test [5] (setting [7]) was 0%; in test [5] (setting [8]) it was 4%; in test [5] (at 50.0 µM) it was -2%; in test [6] (setting [7]) it was -4%; in test [6] (setting [8]) it was -10%; in test [6] (at 50.0 µM), -7.05%.
Take `CC(C)SC(=S)Nc1ccc(Cl)c([N+](=O)[O-])c1`: the growth inhibition is 25% in test [1] (setting [7]); 99% (active) in test [1] (setting [8]); 99.3% (active) in test [1] (at 50.0 µM); 15% in test [2] (setting [7]); 99% (active) in test [2] (setting [8]); 99.6% (active) in test [2] (at 50.0 µM). The growth inhibition in test [3] (setting [7]) is 18%; in test [3] (setting [8]), 100% (active); in test [3] (at 50.0 µM), 99.5% (active); in test [4] (setting [7]), 2%; in test [4] (setting [8]), 99% (active); in test [4] (at 50.0 µM), 99.2% (active). For the same compound, the growth inhibition was 12% in test [5] (setting [7]); 99% (active) in test [5] (setting [8]); 99.5% (active) in test [5] (at 50.0 µM); 30% in test [6] (setting [7]); 99% (active) in test [6] (setting [8]); 99.4% (active) in test [6] (at 50.0 µM).
Turning to `CCOC(=O)c1cccc(C)c1C(=O)c1ccc(C)cc1C`, the growth inhibition is 3% in test [1] (setting [7]); 66% in test [1] (setting [8]); 38.9% in test [1] (at 50.0 µM); 4% in test [2] (setting [7]); 79% (active) in test [2] (setting [8]); 79.3% (active) in test [2] (at 50.0 µM). For the same compound, the growth inhibition in test [3] (setting [7]) was 0%; in test [3] (setting [8]), -36%; in test [3] (at 50.0 µM), 47.3%; in test [4] (setting [7]), 6%; in test [4] (setting [8]), -1%; in test [4] (at 50.0 µM), -9.5%. The growth inhibition in test [5] (setting [7]) is -4%; in test [5] (setting [8]), 24%; in test [5] (at 50.0 µM), 82.8% (active); in test [6] (setting [7]) it was -2%; in test [6] (setting [8]) it was 41%; in test [6] (at 50.0 µM) it was 59.6%.
On to `Cc1cc(Cl)c(O)c(C(=O)C(=O)C(O)c2ccc3c(c2)OCO3)c1` (stereo unspecified), for which the growth inhibition in test [1] (setting [7]) is 98% (active); in test [1] (setting [8]), 99% (active); in test [1] (at 50.0 µM), 87.9% (active); in test [2] (setting [7]), 96% (active); in test [2] (setting [8]), 99% (active); in test [2] (at 50.0 µM) it was 90% (active). For the same compound, the growth inhibition in test [3] (setting [7]) is 37%; in test [3] (setting [8]), 99% (active); in test [3] (at 50.0 µM), 82.1% (active); in test [4] (setting [7]), 58%; in test [4] (setting [8]) it was 99% (active); in test [4] (at 50.0 µM), 87.9% (active). In addition, the growth inhibition is 64% in test [5] (setting [7]); 94% (active) in test [5] (setting [8]); 87.9% (active) in test [5] (at 50.0 µM); 38% in test [6] (setting [7]); 99% (active) in test [6] (setting [8]); 84.1% (active) in test [6] (at 50.0 µM).
On to `CCOC(=O)c1c(O)c(C)c(=O)n2c1[nH]c1cc(C)c(C)cc12`, for which the growth inhibition in test [1] (setting [7]) is -1%; in test [1] (setting [8]) it was 12%; in test [1] (at 50.0 µM), -6.75%; in test [2] (setting [7]), 10%; in test [2] (setting [8]), 33%; in test [2] (at 50.0 µM), -6.85%. The growth inhibition is 12% in test [3] (setting [7]); 29% in test [3] (setting [8]); -6.5% in test [3] (at 50.0 µM); -4% in test [4] (setting [7]); 2% in test [4] (setting [8]); -21.3% in test [4] (at 50.0 µM). In addition, the growth inhibition in test [5] (setting [7]) is -6%; in test [5] (setting [8]), 14%; in test [5] (at 50.0 µM), -43.9%; in test [6] (setting [7]) it was -4%; in test [6] (setting [8]) it was 38%; in test [6] (at 50.0 µM), -10.6%.
